# Data from article PMC4552634, “A New Set of Chemical Starting Points with Plasmodium falciparum Transmission-Blocking Potential for Antimalarial Drug Discovery” (PLoS ONE, 2015).
# Screen size: about 13,000 compounds; about 3,200 (25%) showed an effect of 50% or more. The list shows a part of the results.
# Tested on: P. falciparum stage V gametocytes
# Parameters: BacTiter-Glo ATP luminescence viability of purified stage V gametocytes in 384-well plates, per cent inhibition versus DMSO
# Settings: 48 h, 5 µM; inhibitor
row,SMILES,% Inhibition [%]
1,CN(C)CCc1coc2ccc(C(=O)Nc3ccc(-c4ccc(O)cc4)cc3)cc12 [TCMDC-132005],-54.25
2,N#Cc1ccc(-c2nc(CO)c(C(=O)NCCCCN3CCC(c4ccc5c(c4OCC(N)=O)CCCC5)CC3)s2)cc1 [TCMDC-138872],-1.012
3,O=C(Nc1ccc2nccc(N3CCN4CCC[C@H]4C3)c2c1)c1ccc(Cl)c(Cl)c1 [TCMDC-139628],19.58
4,O=C(Nc1ccc(-c2nc3ccc(NC(=O)c4ccc(Br)cc4)cc3[nH]2)cc1)c1ccc(Br)cc1 [TCMDC-124212],-13.35
5,CCNc1cc(C(=O)N[C@@H](Cc2ccccc2)[C@H](O)CNC2CCCC2)cc(N2CCCC2=O)c1 [TCMDC-138844],16.89
6,CN(CCN1CCCC1)c1nc2ccc(-n3cnc4cc(-c5ccc(Cl)cc5)sc4c3=O)cc2[nH]1 [TCMDC-138918],5.034
7,O=S(=O)(c1ccc(NC(=S)NN=Cc2ccccn2)cc1)N1CCCCC1 [TCMDC-125787],60.8
8,COc1ccc2nccc(N(C)CC3(O)CCN(CCc4ccc5c(c4)NC(=O)CS5)CC3)c2n1 [TCMDC-141472],49.29
9,O=C(NCc1cccc(F)c1)Nc1ccc(-c2cccc(-c3nc4ccc(F)cc4[nH]3)c2)cc1 [TCMDC-133296],0.06231
10,CCN(CC)CCNC(=O)c1ccc(NC(=O)c2cn(-c3ccccc3)nc2-c2cccs2)cc1 [TCMDC-124032],29.35
11,CN1CCCC(CN2CCN(Cc3cccc(-c4cccc(-c5nc6ccccc6[nH]5)c4)c3)CC2)C1 (stereo not drawn) [TCMDC-133912],100.3
12,COc1ccc(CNc2ccnc3cc(OC)ccc23)cc1 [TCMDC-139267],1.914
13,Cn1cnc(CCNC(=O)c2ccc(-c3ccc(-c4nc5cc(F)ccc5[nH]4)cc3)cc2)c1 [TCMDC-132491],5.885
14,Cc1ccc(NC(=O)c2ccc3ncccc3c2)cc1OC1CCN(CCC(C)C)C1 (stereo not drawn) [TCMDC-133980],9.414
15,Cc1ccc(C(O)CNc2ccnc(Nc3cccc(-c4csc(C)n4)c3)n2)cc1 (stereo not drawn) [TCMDC-136570],6.544
16,Cc1nc(N/C=C/c2ccc(O)cc2)cc(N2CCCC2)n1 [TCMDC-135162],20.32
17,CC(C)(C)Oc1ccc(CC2NC3(C(=O)N(Cc4ccc(C(C)(C)C)cc4)c4ccccc43)C3C(=O)N(c4ccc(Br)cc4)C(=O)C23)cc1 (stereo not drawn) [TCMDC-139774],1.203
18,COc1cc(-c2nc(C(C)(C)CN)[nH]c2-c2ccncc2)ccc1Br [TCMDC-140674],-82.82
19,Cc1cccc2nc(-c3ccc(-c4ccc(CNCC5CCCO5)cc4)cc3)[nH]c12.O=C(O)C(F)(F)F (stereo not drawn) [TCMDC-133093],-8.859
20,COc1ccc(-c2cccc(NC(=O)c3cccc(C#N)c3)c2)cc1CN1CCCN(C)CC1 [TCMDC-132621],35.38
21,CC(CCCC(=O)Nc1ccc(CC(C)NCCc2cccc(Cl)c2)cc1)NCCc1cccc(Cl)c1 (stereo not drawn) [TCMDC-139798],110.2
22,CCOc1cc(CC)ccc1C1CCN(CCN2CCC(NC(=O)c3ccc(-c4ccc(C#N)cc4)cc3)CC2)CC1 [TCMDC-138829],12.51
23,O=C(C=Cc1ccc(Cl)c(Cl)c1)NCCCCCN1CCCC(CCCNC(=O)/C=C/c2ccccc2)C1 (stereo not drawn) [TCMDC-139577],89.65

row,SMILES,% Inhibition [%]
1,CCOc1cc(C)ccc1N1CCN(CCN2CCC(NC(=O)c3ccc(-c4ccc(C#N)cc4)cc3)CC2)CC1 [TCMDC-138866],88.4
2,Cc1cccc2nc(-c3ccc(-c4ccc(CNCCCN5CCCC5=O)cc4)cc3)[nH]c12.O=C(O)C(F)(F)F [TCMDC-132763],3.748
3,COc1cc(C2NCC3(CCOCC3)c3cc4c(cc32)OCCO4)cc(OC)c1OC (stereo not drawn) [TCMDC-125743],-20.6
4,Cc1ccc2c(c1)c(C1CCN(C(=O)c3ccc([N+](=O)[O-])o3)CC1)cn2C [TCMDC-124787],93.47
5,Cc1cc(C=C2SC(=Nc3ccccc3)N(C3CCCC3)C2=O)c(C)n1-c1ccc(Cl)cc1 [TCMDC-125698],-5.321
6,CO/C(=C\C=C\c1cc2cc(Cl)c(Cl)cc2[nH]1)C(=O)NC1CC2CCC(C1)N2C (stereo not drawn) [TCMDC-139038],73.28
7,CS(=O)(=O)c1ccc(CCNCc2ccc(-c3ccc(CN(C(=O)c4cccc(C#N)c4)C4CCN(Cc5ccccc5)CC4)cc3)nc2)cc1 [TCMDC-141518],63.72
8,Cc1cc(C)c(NC(=O)N2CCCN(CCCCCNC(=O)/C=C/c3ccc(Cl)c(Cl)c3)CC2)c(C)c1 [TCMDC-135753],28.16
9,CCOc1cc(C(=O)NCCN(CC)c2cccc(C)c2)ccc1-c1nc2ccc(Cl)cc2[nH]1 [TCMDC-140916],-6.076
10,COc1ccc2nccc([C@@H](O)CN3CCC(NCc4cc5ccccc5[nH]4)CC3)c2c1 [TCMDC-140520],22.46
11,CCOc1cc(C(=O)N[C@@H](Cc2ccccc2)[C@H](O)CNCc2cc(OC)cc(OC)c2)cc(N2CCCS2(=O)=O)c1 [TCMDC-134573],6.074
12,COCCN1CCN(Cc2ccc(-c3cccc(-c4nc5ccccc5[nH]4)c3)cc2)CC1 [TCMDC-132559],86.66
13,CC(C)(C)C1CC(=O)CC2C(=O)N(c3ccc(Br)cc3)C(=O)C21 (stereo not drawn) [TCMDC-139130],-4.164
14,COc1ccc(-c2nc(NC(=O)CS(=O)(=O)c3ccc(C)cc3)sc2C)cc1 [TCMDC-124318],31.51
15,CCCOc1ccc(C=C(CC(=O)O)c2nc3ccccc3s2)cc1OCC [TCMDC-125020],4.95
16,Cc1ccccc1C1CCN(C2CCC(NC(=O)/C=C/c3c[nH]c4ccccc34)CC2)CC1 (stereo not drawn) [TCMDC-134103],-47.56
17,COc1ccc2ncc(F)c([C@H](O)CN3CCC(NCc4ccc5c(c4)OCCO5)CC3)c2c1 [TCMDC-135828],-2.76
18,O=C(/C=C/c1c(Cl)cccc1Cl)NC1CCC(CN2CCC(Cc3cc4ccccc4[nH]3)CC2)CC1 (stereo not drawn) [TCMDC-140233],51.23
19,CC(C)(C)c1ccc(NC(=O)c2ccc(CN3CCCN(Cc4cccc(F)c4)CC3)cc2)cc1 [TCMDC-136431],-15.47
20,CC1CCCN(Cc2c(O)ccc3c(=O)c(-c4nc5ccccc5s4)c(N)oc23)C1 (stereo not drawn) [TCMDC-124468],-5.264
21,O=C(/C=C/c1ccc(Cl)c(Cl)c1)NCCCCCN1CCN(C(=O)Nc2ccc(OC(F)F)cc2)CC1 [TCMDC-135733],4.05
22,COc1cc(C(=O)NC2CCc3ccccc32)cc(Cl)c1OC (stereo not drawn) [TCMDC-124601],17.65
23,CC(C)C[C@H](NC(=O)c1cc2ccccc2s1)C(=O)N[C@H]1CCN(Cc2ccc(OCCN3CCNCC3)c3ccccc23)C1 [TCMDC-140289],107.5

row,SMILES,% Inhibition [%]
1,COc1cc2c(cc1S(=O)(=O)c1ccc(NC(=O)c3cc4ccccc4s3)cc1)CCN(C)CC2 [TCMDC-133789],17.23
2,CN1CCC(c2c[nH]c3ccc(NC(=O)Nc4ccc(-c5ccncc5)c(Cl)c4Cl)cc23)CC1 [TCMDC-139179],-11.47
3,COc1ccc(CNC(=O)c2cnc3c(O)cccc3c2Nc2cccc(NC(=O)c3ccc(-c4ccccc4)cc3)c2)cc1.O=C(O)C(F)(F)F [TCMDC-139611],77.42
4,COc1ccc2[nH]c3ccccc3c(=O)c2c1 [TCMDC-123948],14.64
5,Cc1cc(N[C@@H](Cc2ccccc2)C(=O)NCCOc2ccccc2)nc(Nc2ccccc2)n1 [TCMDC-134735],6.483
6,Cc1cc(N2CCN(CC3CCCCC3)CC2)nc(Nc2ccc(Br)cc2)n1 [TCMDC-137021],-43.3
7,O=C(NCCCN(Cc1ccc(F)cc1)c1ccccn1)C(c1cc2ccccc2o1)N1CCN(C(c2ccccc2)c2ccccc2)CC1 (stereo not drawn) [TCMDC-141022],15.04
8,COc1cc(Nc2nc(N)n(C(=O)c3ccc4c(c3)OCO4)n2)cc(OC)c1OC [TCMDC-136737],-65.07
9,OC(CNCc1ccccc1OCc1ccccc1)c1cc(Br)cs1 (stereo not drawn) [TCMDC-140398],22.96
10,O=C(Nc1cccc([N+](=O)[O-])c1)Nc1cccc(C(F)(F)F)c1 [TCMDC-123674],-87.02
11,CN1CCC(N(Cc2ccc(-c3ccc(C(F)(F)F)cc3)nc2)C(=O)Cn2c(CCc3cccc(F)c3F)cc(=O)c3ccccc32)CC1 [TCMDC-141407],27.49
12,O=C(O)CCSSc1cccc[n+]1[O-] [TCMDC-141973],168.8
13,O=C(NCCN1CCCC1)c1cccc(-c2ccc(-c3nc4ccc(F)cc4[nH]3)cc2)c1 [TCMDC-132325],-16.55
14,COc1cccc(C(=O)Nc2ccc(Oc3ccc(Cl)cc3)cc2)c1 [TCMDC-123807],-8.512
15,CC(C)(C)OC(=O)N(Cc1cc(-n2nnnc2C(F)(F)F)ccc1O)[C@H]1CCCN(C(=O)OC(C)(C)C)[C@H]1c1ccccc1 [TCMDC-132022],-21.48
16,CC[C@H](NC(=O)c1c(N)c(-c2sccc2Cl)nc2ccccc12)c1ccccc1 [TCMDC-141650],17.42
17,Cl.O=C(Oc1ccc(C2CNCCc3c2cc(OC(=O)c2ccc(O)cc2)c(OC(=O)c2ccc(O)cc2)c3Cl)cc1)c1ccc(O)cc1 (stereo not drawn) [TCMDC-141978],49.99
18,Cc1nn(-c2ccccc2)nc1C(=O)N(Cc1ccc(-c2ccc(CNCCc3ccc(S(C)(=O)=O)cc3)cn2)cc1)C(C)CN(C)C (stereo not drawn) [TCMDC-141524],25.84
19,CC(C)CNC(=O)c1ccnc(-c2ccc(CNCCCc3ccccc3)cc2)c1 [TCMDC-134252],-3.007
20,Cc1[nH]c2ccccc2c1C1=CCN(CCN2CCOc3c(Br)cccc3C2=O)CC1 [TCMDC-140965],-7.337
21,CC(C)(C)Nc1nc(Nc2cccc([N+](=O)[O-])c2)nc(-n2ccnc2)n1 [TCMDC-123695],-24.43
22,COc1cc(CCN(C)Cc2ccc(OC)c(OC)c2)ccc1NC(=O)c1cccc2c(=O)c3cccc(F)c3[nH]c12 [TCMDC-131854],37.94
23,c1ccc(COc2ccc(COc3ccc(Cn4ccnc4)cc3)cc2)cc1 [TCMDC-136714],11.69
